Reference: the supplement of paper PMC11732987, “Enantioselective OTUD7B fragment discovery through chemoproteomics screening and high-throughput optimisation” (Communications Chemistry, 2025)
Unmarked numbers belong to inactive results.

Compound: ClCC(=O)N1CCC(CC#N)C1
Assay: log2 ratio of Biotin-Ahx-Ub-VS probe labelling (compound/DMSO); higher = less target engagement, active = hit call of the paper (q ≤ 0.05, log2 ratio ≤ -1)
Conditions: compound concentration: 50uM; treatment time: 3 h
Method: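 Round 2 competitive ABPP in HEK293T lysate. Purified HTC-D2B compounds were tested at 50 and 200 µM for 3 h, followed by Biotin-Ahx-Ub-VS enrichment and diaPASEF LC-MS/MS. Values are the average log2 ratio (compound/DMSO) from an unpaired t-test (n=3 treated, n=26 DMSO).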

Sequence of UniProt P45974 (P45974 whole entry): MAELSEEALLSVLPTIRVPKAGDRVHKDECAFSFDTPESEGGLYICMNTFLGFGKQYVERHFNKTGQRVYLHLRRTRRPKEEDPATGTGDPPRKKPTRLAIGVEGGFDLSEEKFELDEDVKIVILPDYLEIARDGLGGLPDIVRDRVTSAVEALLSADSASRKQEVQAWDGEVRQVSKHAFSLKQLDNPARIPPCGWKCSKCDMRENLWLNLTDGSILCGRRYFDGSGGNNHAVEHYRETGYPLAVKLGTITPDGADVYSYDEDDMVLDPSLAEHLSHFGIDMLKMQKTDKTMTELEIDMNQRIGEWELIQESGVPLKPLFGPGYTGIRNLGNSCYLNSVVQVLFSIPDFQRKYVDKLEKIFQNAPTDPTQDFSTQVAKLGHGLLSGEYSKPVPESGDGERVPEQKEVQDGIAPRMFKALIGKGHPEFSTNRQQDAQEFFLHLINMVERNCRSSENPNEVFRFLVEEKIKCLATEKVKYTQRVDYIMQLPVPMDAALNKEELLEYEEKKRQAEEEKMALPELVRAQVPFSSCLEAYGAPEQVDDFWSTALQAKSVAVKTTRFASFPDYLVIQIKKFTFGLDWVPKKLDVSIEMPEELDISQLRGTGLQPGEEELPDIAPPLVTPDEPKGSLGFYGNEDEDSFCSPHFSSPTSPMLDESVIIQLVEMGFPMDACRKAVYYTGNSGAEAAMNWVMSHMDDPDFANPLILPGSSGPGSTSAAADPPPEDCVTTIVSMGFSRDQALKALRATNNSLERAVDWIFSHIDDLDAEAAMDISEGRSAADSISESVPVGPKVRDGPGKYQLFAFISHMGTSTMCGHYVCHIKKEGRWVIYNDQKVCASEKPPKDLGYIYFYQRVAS
Sequence of UniProt O00303 (O00303 whole entry): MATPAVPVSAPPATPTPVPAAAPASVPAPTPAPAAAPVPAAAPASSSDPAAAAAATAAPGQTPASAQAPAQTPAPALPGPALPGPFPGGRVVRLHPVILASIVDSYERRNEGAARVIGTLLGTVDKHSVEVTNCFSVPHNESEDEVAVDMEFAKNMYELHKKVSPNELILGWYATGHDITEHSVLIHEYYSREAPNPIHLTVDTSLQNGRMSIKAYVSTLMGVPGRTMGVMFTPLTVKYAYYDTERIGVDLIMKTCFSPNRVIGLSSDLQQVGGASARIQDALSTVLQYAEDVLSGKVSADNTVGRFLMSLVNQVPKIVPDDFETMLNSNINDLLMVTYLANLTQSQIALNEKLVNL
Sequence of UniProt Q9UPU5 (Q9UPU5 whole entry): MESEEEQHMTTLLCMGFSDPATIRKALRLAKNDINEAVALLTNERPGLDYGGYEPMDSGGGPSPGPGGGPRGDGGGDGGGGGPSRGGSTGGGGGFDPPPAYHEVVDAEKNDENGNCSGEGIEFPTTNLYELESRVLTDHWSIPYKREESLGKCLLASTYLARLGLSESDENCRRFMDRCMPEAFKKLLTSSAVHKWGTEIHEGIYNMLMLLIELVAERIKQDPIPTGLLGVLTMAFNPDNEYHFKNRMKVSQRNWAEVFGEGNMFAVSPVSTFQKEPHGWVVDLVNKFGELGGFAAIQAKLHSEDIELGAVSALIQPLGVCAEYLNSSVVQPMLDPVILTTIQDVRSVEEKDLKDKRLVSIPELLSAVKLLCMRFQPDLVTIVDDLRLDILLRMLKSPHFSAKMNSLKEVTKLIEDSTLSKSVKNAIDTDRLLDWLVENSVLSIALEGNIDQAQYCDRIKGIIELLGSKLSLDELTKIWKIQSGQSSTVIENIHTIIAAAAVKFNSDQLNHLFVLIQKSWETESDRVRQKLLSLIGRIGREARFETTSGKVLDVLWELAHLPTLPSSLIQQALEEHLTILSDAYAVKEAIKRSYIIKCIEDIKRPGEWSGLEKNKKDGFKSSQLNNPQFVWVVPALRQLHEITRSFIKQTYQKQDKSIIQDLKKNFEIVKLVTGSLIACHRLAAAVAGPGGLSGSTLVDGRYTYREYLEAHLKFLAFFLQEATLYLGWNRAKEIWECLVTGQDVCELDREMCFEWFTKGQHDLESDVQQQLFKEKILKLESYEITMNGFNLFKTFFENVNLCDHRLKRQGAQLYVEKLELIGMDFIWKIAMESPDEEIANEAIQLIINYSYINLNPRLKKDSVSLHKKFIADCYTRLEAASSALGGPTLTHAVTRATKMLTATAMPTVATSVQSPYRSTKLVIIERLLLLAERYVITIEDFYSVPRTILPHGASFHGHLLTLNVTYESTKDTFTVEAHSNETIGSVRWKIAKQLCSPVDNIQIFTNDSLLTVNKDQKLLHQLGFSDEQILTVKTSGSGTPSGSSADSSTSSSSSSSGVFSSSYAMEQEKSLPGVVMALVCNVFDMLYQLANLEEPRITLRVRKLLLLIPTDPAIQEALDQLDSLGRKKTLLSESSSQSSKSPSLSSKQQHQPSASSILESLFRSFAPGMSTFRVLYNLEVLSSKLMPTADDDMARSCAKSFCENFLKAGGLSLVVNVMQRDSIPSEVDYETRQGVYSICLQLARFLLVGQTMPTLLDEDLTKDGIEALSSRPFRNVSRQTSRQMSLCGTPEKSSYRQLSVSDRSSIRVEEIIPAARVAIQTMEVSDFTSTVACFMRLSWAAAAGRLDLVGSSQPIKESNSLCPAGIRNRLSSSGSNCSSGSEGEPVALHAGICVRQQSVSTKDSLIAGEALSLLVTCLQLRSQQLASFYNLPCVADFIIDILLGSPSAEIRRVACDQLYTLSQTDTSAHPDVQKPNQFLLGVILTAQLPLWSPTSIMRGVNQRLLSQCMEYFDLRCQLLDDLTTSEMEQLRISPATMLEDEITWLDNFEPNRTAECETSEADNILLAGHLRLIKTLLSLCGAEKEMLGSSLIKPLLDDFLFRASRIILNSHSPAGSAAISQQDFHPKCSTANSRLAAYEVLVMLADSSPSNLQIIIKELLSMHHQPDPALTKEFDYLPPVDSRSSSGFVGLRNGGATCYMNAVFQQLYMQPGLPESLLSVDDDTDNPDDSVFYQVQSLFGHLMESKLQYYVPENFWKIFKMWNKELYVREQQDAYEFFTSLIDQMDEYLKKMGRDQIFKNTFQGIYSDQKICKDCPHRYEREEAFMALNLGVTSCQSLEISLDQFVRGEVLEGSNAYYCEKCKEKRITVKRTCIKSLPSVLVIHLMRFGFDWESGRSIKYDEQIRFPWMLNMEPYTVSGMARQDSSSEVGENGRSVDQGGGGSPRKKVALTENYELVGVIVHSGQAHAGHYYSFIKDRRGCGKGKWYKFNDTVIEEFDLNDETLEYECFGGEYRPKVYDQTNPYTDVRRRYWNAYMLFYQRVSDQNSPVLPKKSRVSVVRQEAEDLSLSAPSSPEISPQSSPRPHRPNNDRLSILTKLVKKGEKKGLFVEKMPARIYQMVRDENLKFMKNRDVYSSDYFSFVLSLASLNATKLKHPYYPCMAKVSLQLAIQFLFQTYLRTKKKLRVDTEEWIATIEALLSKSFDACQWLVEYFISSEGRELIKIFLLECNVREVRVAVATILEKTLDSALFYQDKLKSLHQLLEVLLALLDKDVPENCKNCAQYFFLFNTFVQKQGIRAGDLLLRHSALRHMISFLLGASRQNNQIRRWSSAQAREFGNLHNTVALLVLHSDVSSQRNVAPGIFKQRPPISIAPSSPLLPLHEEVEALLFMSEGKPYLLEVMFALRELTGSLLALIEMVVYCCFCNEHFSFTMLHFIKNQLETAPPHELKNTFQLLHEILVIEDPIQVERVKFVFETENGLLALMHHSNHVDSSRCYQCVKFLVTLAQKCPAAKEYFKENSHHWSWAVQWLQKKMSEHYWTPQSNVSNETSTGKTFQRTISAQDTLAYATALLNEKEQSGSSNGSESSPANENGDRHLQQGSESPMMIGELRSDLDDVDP
Sequence of UniProt Q5VVQ6 (Q5VVQ6 whole entry): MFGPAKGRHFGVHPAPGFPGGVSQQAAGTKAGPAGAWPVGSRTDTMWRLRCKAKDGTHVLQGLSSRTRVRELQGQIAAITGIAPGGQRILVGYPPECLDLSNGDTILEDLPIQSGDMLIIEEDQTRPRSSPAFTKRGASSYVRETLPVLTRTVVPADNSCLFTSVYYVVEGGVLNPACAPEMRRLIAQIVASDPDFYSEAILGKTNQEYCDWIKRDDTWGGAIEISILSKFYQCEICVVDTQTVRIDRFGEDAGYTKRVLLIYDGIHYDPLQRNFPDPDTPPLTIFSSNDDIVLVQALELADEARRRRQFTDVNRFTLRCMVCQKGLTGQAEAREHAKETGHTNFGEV
Sequence of UniProt Q9UGI0 (Q9UGI0 whole entry): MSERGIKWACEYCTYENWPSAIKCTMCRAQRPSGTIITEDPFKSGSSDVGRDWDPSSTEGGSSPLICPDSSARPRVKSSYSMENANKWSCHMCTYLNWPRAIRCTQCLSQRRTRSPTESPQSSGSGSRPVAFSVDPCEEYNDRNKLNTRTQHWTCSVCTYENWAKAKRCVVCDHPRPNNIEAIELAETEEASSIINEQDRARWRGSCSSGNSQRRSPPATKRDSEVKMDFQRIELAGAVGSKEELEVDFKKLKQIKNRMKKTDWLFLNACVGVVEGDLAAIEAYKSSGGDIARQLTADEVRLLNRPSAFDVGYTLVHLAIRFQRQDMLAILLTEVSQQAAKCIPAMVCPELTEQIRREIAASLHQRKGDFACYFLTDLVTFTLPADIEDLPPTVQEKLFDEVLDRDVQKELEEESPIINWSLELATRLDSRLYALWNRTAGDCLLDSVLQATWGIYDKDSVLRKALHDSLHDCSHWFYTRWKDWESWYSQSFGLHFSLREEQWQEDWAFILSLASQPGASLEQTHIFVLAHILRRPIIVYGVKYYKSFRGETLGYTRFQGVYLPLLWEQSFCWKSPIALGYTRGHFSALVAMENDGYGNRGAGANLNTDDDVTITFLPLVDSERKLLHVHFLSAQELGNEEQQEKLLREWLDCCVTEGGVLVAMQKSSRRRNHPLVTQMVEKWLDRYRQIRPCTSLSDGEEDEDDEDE

| Target | log2 ratio of Biotin-Ahx-Ub-VS probe labelling |
| --- | --- |
| USP39 (UniProt Q53GS9) | -0.0848 |
| UniProt Q9UGI0 | -0.025 |
| USP12 (UniProt O75317) | -0.0667 |
| UCHL5 (UniProt Q9Y5K5) | -0.227 |
| YOD1 (UniProt Q5VVQ6) | -0.225 |
| USP24 (UniProt Q9UPU5) | -0.155 |
| USP15 (UniProt Q9Y4E8) | -0.281 |
| USP5 (UniProt P45974) | -0.0602 |
| PRPF8 (UniProt Q6P2Q9) | 0.045 |
| OTUD7B (UniProt Q6GQQ9) | -0.339 |
| USP46 (UniProt P62068) | -0.14 |
| EIF3F (UniProt O00303) | -0.172 |
| EIF3H (UniProt O15372) | 0.0416 |
| USP36 (UniProt Q9P275) | -0.193 |
| USP48 (UniProt Q86UV5) | -0.0601 |
| ATXN3 (UniProt P54252) | -0.387 |
| UniProt Q5T2D3 | -0.206 |
| UniProt Q9P2H5 | -0.115 |
| USP42 (UniProt Q9H9J4) | -0.0062 |
| USP28 (UniProt Q96RU2) | -0.0624 |

Same assay, conditions: compound concentration: 200uM; treatment time: 3 h

| Target | log2 ratio of Biotin-Ahx-Ub-VS probe labelling |
| --- | --- |
| USP39 (UniProt Q53GS9) | 0.0939 |
| UniProt Q9UGI0 | -0.16 |
| USP12 (UniProt O75317) | -0.647 |
| UCHL5 (UniProt Q9Y5K5) | -0.17 |
| YOD1 (UniProt Q5VVQ6) | 0.00802 |
| USP24 (UniProt Q9UPU5) | -0.576 |
| USP15 (UniProt Q9Y4E8) | -0.268 |
| USP5 (UniProt P45974) | 0.0332 |
| PRPF8 (UniProt Q6P2Q9) | -0.00376 |
| OTUD7B (UniProt Q6GQQ9) | -0.552 |
| USP46 (UniProt P62068) | -0.548 |
| EIF3F (UniProt O00303) | 0.14 |
| EIF3H (UniProt O15372) | 0.0793 |
| USP36 (UniProt Q9P275) | 0.0225 |
| USP48 (UniProt Q86UV5) | -0.185 |
| ATXN3 (UniProt P54252) | -0.524 |
| UniProt Q5T2D3 | -0.203 |
| UniProt Q9P2H5 | 0.00502 |
| USP42 (UniProt Q9H9J4) | 0.221 |
| USP28 (UniProt Q96RU2) | -0.291 |
